Laboratory results published in PubChem BioAssay (NCATS).
Records with an inconclusive call do not appear. Unless noted, the call rests on the fitted dose curve; in most records, active means well fitted curve in either direction with a large enough effect (not every such curve was filed as active); inconclusive means small, poorly fitted or top-dose-only effect, or another doubt; inactive means flat fitted curve, though single readings scatter.

Key:
[1] = AP1 Signaling Pathway (AID 357); conditions: ME-180 AP-1-bla reporter, EGF-induced, beta-lactamase ratio, 5 h; at 17.2 µM (top of the series) unless noted; further: on the % scale 0 is the no-effect control and ±100 the full control effect
How it was run: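 Modulation of EGF-driven AP-1 transcription was assessed with a beta-lactamase reporter in ME-180 cells. Compound and EC50 EGF were co-incubated 5 hours at 37 °C before 2.5-hour CCF4 loading at room temperature and dual-emission reading.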

[2] = NFAT Signaling Pathway (AID 444); conditions: Jurkat NFAT-bla M1, carbachol, beta-lactamase ratio, 5 h; at 17.2 µM (top of the series) unless noted;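 further: carbachol stimulus at about its EC50 of 1 µM final; on the % scale 0 is the no-effect control and ±100 the full control effect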
How it was run: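 Read-out: CCF4 FRET ratio (460 nm/530 nm) after 1 h RT dye loading, used for %activity and AC50 from titration series. Cells: Jurkat NFAT-β-lactamase/M1 line, treated with compound plus 1 uM carbachol for 5 h, 37 °C.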

[3] = Stat Signaling Pathway (AID 446); conditions: ME-180 (cervical carcinoma) SIE beta-lactamase reporter, IL-6 stimulated, 5 h; at 17.2 µM (top of the series) unless noted;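 further: ME-180 cervical cancer cells given 40 pM IL-6 alongside compound; SIE-controlled beta-lactamase reporter measured as 460/530 nm FRET emission ratio; on the % scale 0 is the no-effect control and ±100 the full control effect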
How it was run: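 Overnight-plated ME-180 cells bearing a STAT Inducible Element beta-lactamase reporter; 5 h co-exposure to compound and 40 pM IL-6; values normalized to 300 pM IL-6 and 125 nM JAK inhibitor controls.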

[4] = biological target: Glucocorticoid receptor (Homo sapiens) (UniProt P04150); test: GR-GFP Redistribution (AID 450;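 active means compounds whose dose series gives a full or clear partial fitted curve of increased nuclear translocation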; further: potency means the concentration at half of the fitted maximal effect)
Chain of Glucocorticoid receptor (Homo sapiens) (P04150 whole entry, looked up): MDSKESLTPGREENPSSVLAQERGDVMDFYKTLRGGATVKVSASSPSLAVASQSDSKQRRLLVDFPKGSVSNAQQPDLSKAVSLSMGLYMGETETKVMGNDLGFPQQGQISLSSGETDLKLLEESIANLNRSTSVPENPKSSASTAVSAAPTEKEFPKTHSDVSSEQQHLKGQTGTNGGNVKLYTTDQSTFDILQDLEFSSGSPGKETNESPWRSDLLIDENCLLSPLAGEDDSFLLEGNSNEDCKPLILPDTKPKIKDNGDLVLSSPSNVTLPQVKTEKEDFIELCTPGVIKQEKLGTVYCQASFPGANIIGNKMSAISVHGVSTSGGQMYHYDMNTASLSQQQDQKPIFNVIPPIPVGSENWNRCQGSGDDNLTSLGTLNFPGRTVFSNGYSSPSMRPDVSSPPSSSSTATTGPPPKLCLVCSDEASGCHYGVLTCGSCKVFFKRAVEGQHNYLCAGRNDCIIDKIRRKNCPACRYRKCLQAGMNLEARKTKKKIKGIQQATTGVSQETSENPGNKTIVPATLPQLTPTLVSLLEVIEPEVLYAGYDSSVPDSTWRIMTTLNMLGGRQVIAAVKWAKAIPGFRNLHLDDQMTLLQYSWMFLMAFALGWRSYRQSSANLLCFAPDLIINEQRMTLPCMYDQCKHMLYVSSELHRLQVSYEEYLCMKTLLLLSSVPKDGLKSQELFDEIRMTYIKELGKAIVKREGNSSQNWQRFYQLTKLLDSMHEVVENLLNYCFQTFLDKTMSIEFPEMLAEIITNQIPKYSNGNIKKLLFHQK

O=C(CSc1nc2ccccc2s1)Nn1cnnc1
inactive: activity change, negative = inhibition [1] 3.59% | activity change, negative = inhibition [2] 2.13% | activity, negative = inhibition [3] 5.58% | Potency [4] > 20.6 µM

Cc1c(C)[n+](=O)c2c(n1[O-])CCC2
inactive: activity change, negative = inhibition [1] 0.615% | activity change, negative = inhibition [2] -5.07% | activity, negative = inhibition [3] -0.102% | Potency [4] > 20.6 µM

C=CCn1cnc2c(c1=O)c1nc3ccccc3nc1n2-c1ccc(Cl)cc1
inactive: activity change, negative = inhibition [1] 8.09% | activity change, negative = inhibition [2] -0.571% | activity, negative = inhibition [3] -1.17% | Potency [4] > 20.6 µM

CC1(C)Cc2c(c(-c3ccccc3)[nH]c(=O)c2C#N)CS1
inactive: activity change, negative = inhibition [1] -0.182% | activity change, negative = inhibition [2] 2.27% | activity, negative = inhibition [3] -8.62% | Potency [4] > 20.6 µM

C/C(=N\O)C(=O)NCCCNCCCN(C)C
inactive: activity change, negative = inhibition [1] 2.66% | activity change, negative = inhibition [2] -0.0528% | activity, negative = inhibition [3] 14.2% | Potency [4] > 20.6 µM

Cn1c(N)c(C#N)c(C#N)c1-c1ccccc1
inactive: activity change, negative = inhibition [1] -21.2% | activity change, negative = inhibition [2] 4.54% | activity, negative = inhibition [3] -8.46% | Potency [4] > 20.6 µM

CC(NC(=O)Nc1nnc(C(F)(F)F)s1)(C(F)(F)F)C(F)(F)F
inactive: activity change, negative = inhibition [1] -3.33% | activity change, negative = inhibition [2] 0.893% | activity, negative = inhibition [3] 0.617% | Potency [4] > 20.6 µM

COc1ccc(CC(=O)OCN2C(=O)c3ccccc3C2=O)cc1
inactive: activity change, negative = inhibition [1] 11.9% | activity change, negative = inhibition [2] -7.12% | activity, negative = inhibition [3] -0.768% | Potency [4] > 20.6 µM

Clc1ccc(-n2ncc3c(N4CCCC4)ncnc32)cc1
inactive: activity change, negative = inhibition [1] 3% | activity change, negative = inhibition [2] 6.28% | activity, negative = inhibition [3] -0.254% | Potency [4] > 20.6 µM

O=C(CC1SC2=NCCN2C1=O)Nc1ccccc1 (configuration not stated)
inactive: activity change, negative = inhibition [1] 4.21% | activity change, negative = inhibition [2] 19% | activity, negative = inhibition [3] -5.25% | Potency [4] > 20.6 µM

COc1ccc2nc(/N=C(\N)NC(=O)C(C)(C)C)nc(C)c2c1
inactive: activity change, negative = inhibition [1] 1.33% | activity change, negative = inhibition [2] 0.865% | activity, negative = inhibition [3] 0.61% | Potency [4] > 20.6 µM

COc1cccc(C2C(C(=O)c3cc4ccccc4o3)=C(O)C(=O)N2CCN(C)C)c1OC (configuration not stated)
inactive: activity change, negative = inhibition [1] 8.36% | activity change, negative = inhibition [2] 1.15% | activity, negative = inhibition [3] -6.68% | Potency [4] > 20.6 µM

COc1cccc(/C=C2/CN(C)CC3=C2OC(N)=C(C#N)C3c2cccc(OC)c2)c1 (configuration not stated)
inactive: activity change, negative = inhibition [1] -20.4% | activity change, negative = inhibition [2] -0.393% | activity, negative = inhibition [3] -1.9% | Potency [4] > 20.6 µM

CCCCOc1ccccc1/C=c1/sc2nc(-c3oc4ccccc4c3C)nn2c1=O
inactive: activity change, negative = inhibition [1] 4.54% | activity change, negative = inhibition [2] -23.5% | activity, negative = inhibition [3] -12.5% | Potency [4] > 20.6 µM

CC1(C)CC(N(Cc2ccco2)C(=O)Cc2ccccc2)CCO1 (configuration not stated)
inactive: activity change, negative = inhibition [1] -1.99% | activity change, negative = inhibition [2] -3.12% | activity, negative = inhibition [3] 9.62% | Potency [4] > 20.6 µM

Cn1ncc2nnn(-c3ccccc3)c(=O)c21
inactive: activity change, negative = inhibition [1] 3.86% | activity change, negative = inhibition [2] -4.96% | activity, negative = inhibition [3] 3.98% | Potency [4] > 20.6 µM

O=C(C/C(=N/O)c1ccccc1O)C(F)F
inactive: activity change, negative = inhibition [1] 15.8% | activity change, negative = inhibition [2] 0.0588% | activity, negative = inhibition [3] 3.52% | Potency [4] > 20.6 µM

CC(=O)Nc1ccc(OC(=O)CC2SC(=O)NC2=O)cc1 (configuration not stated)
inactive: activity change, negative = inhibition [1] 6.63% | activity change, negative = inhibition [2] 11.3% | activity, negative = inhibition [3] 5.85% | Potency [4] > 20.6 µM
